# Compound activity from PubChem BioAssay.
# HCMV antiviral: qHTS Assay for inhibitors of the human cytomegalovirus (HCMV); HFF cells, HCMV-luciferase reporter, 72 h; hits give low values; hit rate 4.5% among 410,000; activity change, negative = inhibition, % at 57.5 µM; in the data active = activity change below about -60%; inconclusive = no clear call, values can overlap the other calls; inactive = above about -39%; also: % is scaled to controls: 0 for no effect and ±100 for the full control effect
#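 Steps: HFFs plated, 16 h 37C; compounds added; HCMV-luciferase added to MOI 1 PFU/cell; 72 h 37C; OneGlo reagent, 5 min room temperature; luminescence read, normalized to controls.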
# CHX counter: Cycloheximide Counterscreen for Small Molecule Inhibitors of Shiga Toxin; AID 2314, 2010; hit rate 12% among 300,000; cell reporter, cycloheximide protein synthesis inhibition counterscreen; max response, %; in the data active = max response mostly above about 13%, no sharp cut-off; inactive = mostly below about 14%; also: read at 38.3 µM for the half of the compounds with a filed dose; 0% is about no effect
# Pf growth 96h: Primary qHTS for delayed death inhibitors of the malarial parasite plastid, 96 hour incubation. P. falciparum luciferase reporter growth, 96 h. Potency, µM (doses to about 28.7 µM), inactives show at the highest dose activity change, negative = inhibition, hits mostly inhibitors. hit rate 6.9% among 320,000; also: potency is read from the fitted curve at half-maximal effect; % is scaled to controls: 0 for no effect and ±100 for the full control effect
#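 Erythrocytes infected with luciferase-expressing P. falciparum were dispensed at 2% hematocrit and 0.05% parasitemia (final), then incubated with compounds 96 hours at 37 C in 5% CO2. Luminescence after detection reagent addition reported growth.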
# Pf growth 48h: Primary qHTS for delayed death inhibitors of the malarial parasite plastid, 48 hour incubation. P. falciparum luciferase growth in erythrocytes, 48 h. Potency, µM (titrated, usually from 28.7 µM), without a hit: at the top dose activity change, negative = inhibition, hits mostly inhibitors. hit rate 5.9% among 310,000; also: potency is read from the fitted curve at half-maximal effect; % is scaled to controls: 0 for no effect and ±100 for the full control effect
#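 A one-generation exposure of luciferase-tagged malaria parasites in RPMI 1640/Albumax erythrocyte culture, 37 C and 5% CO2. Inhibition is inferred from decreased luminescence after adding detection reagent.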
# HCV inh: qHTS Assay for Inhibitors of Hepatitis C Virus (HCV); hit rate 3.4% among 340,000; Huh7.5.1 HCVcc-Cre infection, luciferase reporter, 44 h; Potency, µM (series often up to 41.8 µM), for inactives: at the highest dose activity change, negative = inhibition, most hits filed as inhibitors; also: potency is read from the fitted curve at half-maximal effect; % is scaled to controls: 0 for no effect and ±100 for the full control effect
#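 Whole-lifecycle infectious HCVcc-Cre system; cells 1,000/well, compound then virus (~0.5 moi) added 4 h after plating, 44 h culture. Luciferase read 15 sec following 15 min substrate incubation, room temp.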
# Shiga inhibitor: A qHTS for Small Molecule Inhibitors of Shiga Toxin; inhibition, % at 38.7 µM; hit rate 9.2% among 290,000; Vero cells, Shiga toxin protein synthesis inhibition reporter; in the data active = inhibition mostly above about 28%, no sharp cut-off; inactive = mostly below about 43%; also: 0% is about no effect
# Numbers without * were called inactive; ? = inconclusive; nt = not tested or not shown; + = active, no number; [ ] = another dose, or the depositor's remark. This is a sample that favours compounds with a hit; in the whole collection about 21% have one here. Unless noted, calls follow the shape of the dose curve; as a rule, active = well fitted inhibition curve with a large enough effect; inconclusive = small, poorly fitted or top-dose-only effect, or another doubt; inactive = no such curve, though single readings can be large or run the other way.
SMILES,HCMV antiviral,CHX counter,Pf growth 96h,Pf growth 48h,HCV inh,Shiga inhibitor
COc1cc(C(=O)NC2CC(C)(C)CC(C)(C)C2)ccc1OC1CCN(C(C)=O)CC1,?,-4,9.3µM*,?,-5%,-4
CCCCOC(=O)c1ccc(NC(=O)c2cnc3n(c2=O)CCS3)cc1,-20,-5,nt,-27%,?,-14
O=C(CCCNS(=O)(=O)c1cccs1)N1CCc2ccccc2C1,-18,19,nt,-10%,8%,27
CCOC(=O)c1c(O)c2ccccc2n(CC)c1=O,-4,-3,53%,?,19%,-9
Cc1cc(C)c2c(N)c3ccccc3nc2n1,-108*,3,106%,15µM*,?,73
Cc1cc(C)c(S(=O)(=O)Cc2ccc(Cl)cc2)c(=O)[nH]1,?,3,13%,10µM*,12%,-4
COc1cc(OC)c(OC)cc1/C=C/c1nc2cc3ccccc3cc2c(=O)n1-c1ccccc1Br,25,nt,nt,nt,nt,nt
O=C(CSc1ncc(S(=O)(=O)c2ccc(Cl)cc2)c(=O)[nH]1)Nc1ccc2c(c1)OCCO2,4,nt,nt,nt,nt,nt
C[C@@H](C(=O)NCCc1ccccc1)N1C(=O)N2CCc3c([nH]c4ccccc34)[C@@]2(C)C1=O,-5,19*,?,?,11µM*,21*
Cc1ccc(Sc2ccc(N3CCC(C(=O)Nc4cc(C)cc(C)c4)CC3)nn2)cc1,5,nt,nt,nt,nt,nt
O=C(c1ccccc1)c1cc2c(cc1[N+](=O)[O-])OCCO2,-27,12*,-6%,-7%,3%,16
Cc1ccccc1NC(=O)c1nn(C)c2c1CS(=O)(=O)c1ccccc1-2,?,10,13µM*,1%,24%,-3
Cc1ccc(C(=O)NC2c3ccccc3-c3ccccc32)cc1,-39,-2,-21%,1%,-11%,-2
CC(C)CCNC(=O)c1ccc2c(c1)N(Cc1ccccc1F)C(=O)c1ccccc1S2=O (centres undefined),2,nt,nt,nt,nt,nt
CC(C)C(=O)Nc1cccc(NC(=O)c2ccc(Cl)cc2Cl)c1,?,2,-1%,5%,-21%,14
O=C(Nc1ccc(C(F)(F)F)cc1)c1ccccc1Br,10,49*,-13%,82%,?,108*
COCCCNC(=O)CC1C[C@H](C(=O)N2CCCCC2)[C@@]2(CCc3ccccc3)c3[nH]c4ccc(OC)cc4c3CCN2C1=O (some centres undefined),-26,nt,nt,nt,19%,nt
COc1cnc(-c2ccccn2)nc1Sc1ccc(Cl)cc1,-14,-2,1.7µM*,2.3µM*,?,-13
CN1C(=O)NC(c2ccc(O)cc2)C(C(=O)c2cccs2)C1(O)C(F)(F)F (centres undefined),12,34,?,?,?,111*
Cc1nnc(SCC(=O)N2CCc3ccccc32)s1,62,20*,?,15%,-6%,+
O=C(c1ccc(F)cc1)N1CCC(C(=O)N2CCN(S(=O)(=O)c3cccc([N+](=O)[O-])c3)CC2)CC1,1,nt,?,?,-14%,nt
Cc1cccc(N=C2NN=C(c3c(C)[nH]c4ccccc34)CS2)c1,-99*,6,1.5µM*,2.6µM*,?,13
CCc1cc(C(=O)Nc2nc(-c3ccccn3)cs2)sc1C,-38,nt,?,4.1µM*,?,nt
Cc1ccc2c(c1)c1c(n2CC(O)Cn2ccnc2C)C(=O)CCC1 (centres undefined),?,-4,0%,?,-28%,-1
CCOC(=O)N1CCN(c2nc3ccccn3c(=O)c2C=O)CC1,-7,1,0.83µM*,0.29µM*,7%,-8
CC1(c2ccccc2)NC(=O)N(CC(=O)Nc2ccccc2C(=O)N2CCCCC2)C1=O (centres undefined),-1,nt,7%,-16%,-9%,nt
O=C(Nc1ccccc1-c1nc2ccccc2s1)c1cc(Cl)cc(Cl)c1,13,nt,nt,nt,nt,nt
CCCCOC(=O)c1[nH]c2c(c1C)C(=O)CC(c1cc(OC)c(OC)c(OC)c1)C2 (centres undefined),-63*,-3,-21%,2.9µM*,2.5µM*,1
NCCc1c(-c2ccccc2)n(-c2ccccc2)c2ccccc12,-4,-5,?,15µM*,11µM*,-20
